Sampled rows, rich in hits. Any-hit rate of the full collection: about 19%.
TDP1 cell noCPT: qHTS for Inhibitors of human tyrosyl-DNA phosphodiesterase 1 (TDP1): qHTS in cells in absence of CPT; DT40 Tdp1-/- hTDP1 cells, no CPT, ATP luminescence, 48 h; Potency, µM (top dose mostly 46.2 µM), without a hit: at the top dose activity change, negative = growth inhibition, hits mostly inhibitors; 420,000 compounds, 15% hits; AID 686978, 2013; also: potency is read from the fitted curve at half-maximal effect; nearly all actives have a fitted effect of over 55% in size
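Growth kinetics read by CellTiter-Glo luminescence after ≥48 hr at 37 °C. Cells: DT40 Tdp1-/- stably carrying human TDP1, 400 per well, compound exposure in the absence of CPT (DMSO vehicle).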
HT1080-NT tox: kills 2HG-producing HT-1080-NT fibrosarcoma cells. Potency, µM (series often up to 46.1 µM), without a hit: at the highest dose activity, negative = less viability, actives largely listed as cytotoxic. 360,000 compounds, 1.6% hits. HT-1080-NT fibrosarcoma viability, CellTiter-Glo ATP luminescence, 48 h;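 also: NT is the 2HG producing partner of a matched IDH1 knockdown line; potency is read from the fitted curve at half-maximal effect; 0% = DMSO-treated cells and -100% = media-only wells without cells; nearly all actives have a fitted effect of over 55% in size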
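Viability of the 2HG-overproducing fibrosarcoma line after 48 hours of compound exposure at 37 degrees C was determined by luminescence with CellTiter-Glo, and concentration-effect curves were then fitted and categorized.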
IL1B secr inh: blocks inflammasome-driven IL-1 beta release; AID 743279; activity change, % at 57.5 µM; 360,000 compounds, 4.7% hits; THP-1 LPS/ATP IL-1B secretion, AlphaLISA, 16 h; active compounds read low; in the data active = activity change below about -50%; inconclusive = mostly about -30% to -49%
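THP-1 cells pretreated 1 hr with compounds (up to 57.5 uM final), then stimulated with LPS (250 ng/mL final) plus ATP (1.25 mM final); secreted IL-1B measured by AlphaLISA after 16 hr, decreased signal indicating inhibition.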
HT1080 IDH1KD tx: toxicity to HT-1080 IDH1 knockdown cells (counter line); HT-1080 IDH1 knockdown viability, ATP luminescence, 48 h; Potency, µM (series often up to 46.1 µM), for the others: at the top dose activity, negative = toxicity, hits mostly cytotoxic; 360,000 compounds, 2% hits; AID 686971;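 also: potency is read from the fitted curve at half-maximal effect; 0% = DMSO wells and -100% = cell-free medium wells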
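Viability of IDH1-knockdown HT-1080 fibrosarcoma cells was assessed by CellTiter-Glo after 48 h at 37 °C with titrated compound; concentration-effect curves were classified by fit quality and response size.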
TDP1 cell CPT: growth inhibition of DT40 Tdp1-/-;hTDP1 cells with camptothecin (screen for TDP1 inhibitors); chicken DT40 Tdp1-/-;hTDP1 cells + 20 nM CPT, ATP luminescence, 48 h; Potency, µM (top dose mostly 46.2 µM), inactives show top-dose activity change, negative = growth inhibition, hits mostly inhibitors; 420,000 compounds, 12% hits; AID 686979; also: potency is read from the fitted curve at half-maximal effect; nearly all actives have a fitted effect of over 55% in size
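Chicken DT40 Tdp1-/- cells stably complemented with human TDP1 were seeded at 400 cells/well in medium containing 20 nM camptothecin, exposed to pin-transferred compounds, and grown at 37 °C for at least 48 hr. Viability was read as ATP luminescence.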
Active calls of the source: *; [ ] = another dose, or the depositor's remark. Unless noted, calls follow the shape of the dose curve; as a rule, active = well fitted curve in the direction sought with a large enough effect; inconclusive = small, poorly fitted or top-dose-only effect, or another doubt; inactive = no such curve, though single readings can be large; an effect the other way counts as inactive or inconclusive. Unless noted, % is scaled to controls: 0 for no effect and ±100 for the full control effect.

For S=C(NCc1ccncc1)Nc1ccccc1 the results were TDP1 cell noCPT inconclusive, HT1080-NT tox -0.7%, IL1B secr inh -0.7, HT1080 IDH1KD tx -3.3% and TDP1 cell CPT 2.3%.
`Cn1ccc2c(N3CCCCC3)cc3c(c21)C1CCC3O1` (configuration not stated) gave TDP1 cell noCPT -21.7%, HT1080-NT tox 13.6%, IL1B secr inh -0.7, HT1080 IDH1KD tx 11.2% and TDP1 cell CPT -5.3%.
For Cc1ccc(C(=O)NCc2ccccn2)cc1Cl the results were TDP1 cell noCPT -0.8%, HT1080-NT tox 8.4%, IL1B secr inh -8.4, HT1080 IDH1KD tx 0.7% and TDP1 cell CPT -2.6%.
Screening O=C(NCCN1CCOCC1)C(=O)NCc1ccco1 returned TDP1 cell noCPT 4.7%, HT1080-NT tox -0.2%, IL1B secr inh 14.1, HT1080 IDH1KD tx -0.6% and TDP1 cell CPT -12.5%.
COc1ccc(CNC(=O)COC(=O)c2ccccn2)cc1 was read as TDP1 cell noCPT -2.5%, HT1080-NT tox 1.4%, IL1B secr inh 20.5, HT1080 IDH1KD tx -6.1% and TDP1 cell CPT 4.4%.
`CCOc1ccc(CN(C)C(C)C(=O)Nc2ccc([N+](=O)[O-])cc2Cl)cc1OC` (configuration not stated) gave TDP1 cell noCPT inconclusive, HT1080-NT tox -17.9%, IL1B secr inh 23.9, HT1080 IDH1KD tx -24.5% and TDP1 cell CPT 16.4µM*.
For COc1cccc(C(=O)N2c3cc(C)ccc3OCC2C(C)(C)C)c1 (configuration not stated) the results were TDP1 cell noCPT inconclusive, HT1080-NT tox inconclusive, IL1B secr inh -2.3, HT1080 IDH1KD tx 16.3% and TDP1 cell CPT -3.2%.
For CC1=C(C(=O)N2CCN(c3cccc(C)c3C)CC2)C2(CCCCC2)OC1=O the results were TDP1 cell noCPT 20.6µM* and TDP1 cell CPT 20.6µM*.
CCc1nc2ccccc2c(C(=O)OCC(=O)NCc2ccco2)c1C was read as TDP1 cell noCPT inconclusive, HT1080-NT tox -7.2%, IL1B secr inh 0.2, HT1080 IDH1KD tx -9.5% and TDP1 cell CPT inconclusive.
For Cc1cccc(C(=O)Nc2cc3c(cc2C)n(C)c(=O)n3C)c1 the results were TDP1 cell noCPT -5.4% and TDP1 cell CPT -0.6%.
CCCn1c(N2CCN(C(=O)Nc3ccc(Cl)cc3)CC2)nc2ccccc21 was read as TDP1 cell noCPT 23.1µM*, HT1080-NT tox -11.1%, IL1B secr inh inconclusive, HT1080 IDH1KD tx -19.5% and TDP1 cell CPT inconclusive.
CCOC(=O)c1c(C)c(C(=O)NCc2ccccc2OC)c(C)n1C was read as TDP1 cell noCPT 12.6µM*, HT1080-NT tox -18.4%, IL1B secr inh 4.2, HT1080 IDH1KD tx -28.3% and TDP1 cell CPT inconclusive.
Screening CCn1c(CNC(=O)C23CC4CC(CC(C4)C2)C3)nnc1SCC(=O)Nc1ccc(F)cc1 returned TDP1 cell noCPT -25.7% and TDP1 cell CPT inconclusive.
For Cc1onc(C(N)=O)c1C(=O)Nc1ncc(C(F)(F)F)cc1Cl the results were TDP1 cell noCPT -6.8%, HT1080-NT tox inconclusive, IL1B secr inh -14.5, HT1080 IDH1KD tx 9.1% and TDP1 cell CPT 1.2%.
Screening O=C(O)c1ccc(/C=C/c2ccc3cccc(O)c3n2)cc1 returned TDP1 cell noCPT 18.4µM*, HT1080-NT tox -10.4%, IL1B secr inh 11.5, HT1080 IDH1KD tx -24.3% and TDP1 cell CPT -10.8%.
Screening COc1ccc(/C=N/NC(=O)c2ccccc2OC)cc1COc1ccccc1[N+](=O)[O-] returned TDP1 cell noCPT 29.1µM*, HT1080-NT tox inconclusive, IL1B secr inh -10.8, HT1080 IDH1KD tx inconclusive and TDP1 cell CPT 18.4µM*.
`COc1ccc(-n2c(SCC(=O)NCC3CCCO3)nc3ccccc3c2=O)cc1Cl` (configuration not stated) gave TDP1 cell noCPT 20.6µM*, HT1080-NT tox -2.5%, IL1B secr inh -10.3, HT1080 IDH1KD tx 0.6% and TDP1 cell CPT 8.2µM*.
`O=C(Cc1ccc(F)cc1)Nc1ccccc1N1CCCC1` gave TDP1 cell noCPT inconclusive, HT1080-NT tox -0.5%, IL1B secr inh 0.0, HT1080 IDH1KD tx 12.3% and TDP1 cell CPT inconclusive.
CC1(C(=O)NS(=O)(=O)c2ccccc2Cl)CCN1C(=O)C1(c2ccccc2)CCCC1 (configuration not stated) was read as TDP1 cell noCPT inconclusive, HT1080-NT tox -1.4%, IL1B secr inh 9.3, HT1080 IDH1KD tx -8.6% and TDP1 cell CPT inconclusive.
Screening O=C(CSc1nc2c(oc3ccccc32)c(=O)n1-c1ccccc1)Nc1ccc(F)c(Cl)c1 returned TDP1 cell noCPT 13µM* and TDP1 cell CPT inconclusive.
`CCOc1ccccc1NC(=O)COC(=O)c1c[nH]c2ccccc12` gave TDP1 cell noCPT inconclusive, HT1080-NT tox -4.6%, IL1B secr inh 18.4, HT1080 IDH1KD tx -1.4% and TDP1 cell CPT inconclusive.
`COc1ccc(C(=O)C(CN2CCOCC2)c2ccccc2)cc1` (configuration not stated) gave TDP1 cell noCPT 3.26µM*, HT1080-NT tox 7.08µM*, IL1B secr inh -98.6*, HT1080 IDH1KD tx 2µM* and TDP1 cell CPT 2.91µM*.
`COc1ccc(C(CNC(=O)c2oc3ccc(C)cc3c2C)N2CCCCC2)cc1` (configuration not stated) gave TDP1 cell noCPT inconclusive, HT1080-NT tox 10.6%, IL1B secr inh 9.7, HT1080 IDH1KD tx -3.9% and TDP1 cell CPT 20.6µM*.
CCOC(=O)C1=C(COC(=O)c2ccc(OC)c(S(=O)(=O)N3CCOCC3)c2)NC(=O)NC1C (configuration not stated) was read as TDP1 cell noCPT 13.3%, HT1080-NT tox 0.4%, IL1B secr inh -22.6, HT1080 IDH1KD tx 3.1% and TDP1 cell CPT -9.9%.
Screening COc1cc(CNC(=O)CCn2nc(C)c3c(C)n(-c4ccccc4)nc3c2=O)cc(OC)c1OC returned TDP1 cell noCPT 10.6%, HT1080-NT tox 5.4%, IL1B secr inh 6.4, HT1080 IDH1KD tx 13.9% and TDP1 cell CPT 0.1%.
For Cc1ccc(CCNC(=O)CCc2cn(Cc3ccccc3C)c3ccccc23)cc1 the results were TDP1 cell noCPT 16.4µM* and TDP1 cell CPT 18.4µM*.
CN(C)C(CNC(=O)c1ccc(-c2ccccc2)cc1)c1ccccc1 (configuration not stated) was read as TDP1 cell noCPT 18.4µM*, HT1080-NT tox 16.4µM*, IL1B secr inh -54.0*, HT1080 IDH1KD tx 16.4µM* and TDP1 cell CPT inconclusive.
COc1ccc2nc(NC(=O)c3ccoc3C)sc2c1 was read as TDP1 cell noCPT inconclusive, HT1080-NT tox 10µM*, IL1B secr inh -9.2, HT1080 IDH1KD tx 11.2µM* and TDP1 cell CPT inconclusive.
c1ccc(CSc2nnc(NC3CCCCC3)s2)cc1 was read as TDP1 cell noCPT 20.6µM*, HT1080-NT tox -1.5%, IL1B secr inh -51.6*, HT1080 IDH1KD tx 2.4% and TDP1 cell CPT inconclusive.

Screens as filed in PubChem.
